Data: PubChem BioAssay (NCI)
The panel holds about 79,000 compounds, 15% with a hit somewhere; the sample as a whole holds those more often. Cut-off read from the data, not from the text of the source: active = growth inhibition above about 70%; inactive = the rest.

Experiments:
[1] = NCI Yeast Anticancer Drug Screen. Data for the rad50 strain (AID 155);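 note: 0% = growth of vehicle-only cultures of the same strain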; settings: S. cerevisiae rad50 strain growth inhibition; at 50.0 µM; hits give high values
Procedure, shortened: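 Genetically altered yeast (DNA repair pathway); compound treatment; growth inhibition vs vehicle ctrl.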

[2] = NCI Yeast Anticancer Drug Screen. Data for the mec2-1 strain (AID 157); settings: S. cerevisiae mec2-1 strain, at 50.0 µM, hits give high values
Procedure, shortened: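 Each compound was tested on mec2-1 yeast, a strain altered in DNA damage repair or cell cycle control. Growth inhibition is reported relative to vehicle.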

[3] = NCI Yeast Anticancer Drug Screen. Data for the sgs1 mgt1 strain (AID 161);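 note: 0% = growth of cultures given vehicle only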; settings: S. cerevisiae sgs1 mgt1 strain, at 50.0 µM, hits give high values
Procedure, shortened: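 Genetically altered yeast, compound exposure, growth inhibition relative to vehicle.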

[4] = NCI Yeast Anticancer Drug Screen. Data for the cln2 rad14 strain (AID 165);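 note: 0% = growth equal to vehicle treated cultures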; settings: S. cerevisiae cln2 rad14 strain, at 50.0 µM, hits give high values
Procedure, shortened: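 Test compounds were added to cln2 rad14 yeast cultures; inhibition of growth was then determined by comparison with vehicle treatment.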

[5] = NCI Yeast Anticancer Drug Screen. Data for the bub3 strain (AID 167); settings: S. cerevisiae bub3 mutant strain, at 50.0 µM, hits give high values
Procedure, shortened: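 Yeast carrying a defined mutation is treated with each compound, and growth is compared with that of vehicle-exposed cells to give inhibition.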

[6] = NCI Yeast Anticancer Drug Screen. Data for the mlh1 rad18 strain (AID 175); settings: S. cerevisiae mlh1 rad18 strain growth inhibition; at 50.0 µM; hits give high values
Procedure, shortened: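 Inhibition values reflect reduced growth of mutant yeast versus vehicle-treated controls following compound exposure; the mutations affect DNA damage repair.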

Measured: growth inhibition

O=C(CC(c1ccccc1)C1CCCC1=O)c1ccccc1 (configuration not stated)
inactive: [1] 11.1% | [2] 1.65% | [3] 17.6% | [4] -21.3% | [5] 6.1% | [6] 17.1%

O=C(O)Cn1c(=O)n(CC(=O)O)c2ccccc21
inactive: [1] 6.85% | [2] -4.95% | [3] -4.2% | [4] -10% | [5] 3.25% | [6] -7.65%

COc1cc(OC)c(N=Nc2c(C)nc(N)nc2-c2ccccc2)cc1Cl
inactive: [1] 44.6% | [2] 5.45% | [3] 19.2% | [4] 20.3% | [5] 4.6% | [6] 23.9%

CC1CCC2C(C)C3C(CC4C5CC=C6CC(O)CCC6(C)C5CCC43COC(=O)c3ccccc3)N2C1 (configuration not stated)
inactive: [1] 44.4% | [2] 16.8% | [3] 55.8% | [4] 21.4% | [5] 5.95% | [6] 42.6%

c1ccc(N=C2SC(=NNc3ccccc3)SC2=Nc2ccccc2)cc1
inactive: [1] -21.8% | [2] 6.25% | [3] -21.9% | [4] -29.5% | [5] -8.25% | [6] -4.1%

Cc1ccnc2ccccc12
inactive: [1] 0.15% | [2] 1.55% | [3] -1.6% | [4] -3.2% | [5] -2.15% | [6] -11.4%

Nc1c(F)c(F)c(C(=O)O)c(F)c1F
inactive: [1] -16.1% | [2] -20.6% | [3] -10.4% | [4] -3.9% | [5] -4.8% | [6] -29.4%

S=C(S)N1CCN(c2ccc(Cl)c(Cl)c2)CC1
inactive: [1] 4% | [2] -1.65% | [3] 20.9% | [4] 2.95% | [5] 8.1% | [6] 57.6%

O=C1CC(c2ccc(Cl)cc2)NC(c2ccc(Cl)cc2)C1 (configuration not stated)
inactive: [1] 13.6% | [2] 2.35% | [3] 8.55% | [4] 11.2% | [5] 6.4% | [6] 14.8%

O=C(Cc1ccccc1)NN1C(=O)C(Cl)C1c1ccc(O)cc1 (configuration not stated)
inactive: [1] -27.9% | [2] -16.4% | [3] -11.2% | [4] 3.7% | [5] -29.4% | [6] 3.4%

Cc1ccc([N+](=O)[O-])cc1NC(=O)C(=O)C1CCC2=C(Sc3ccccc3N2)C1=O (configuration not stated)
inactive: [1] 0.5% | [2] -16.9% | [3] -9.45% | [4] -17.9% | [5] -0.4% | [6] -5.85%

Cn1ccc2c([N+](=O)[O-])cccc2c1=O
inactive: [1] 4.1% | [2] 2% | [3] 2.55% | [4] -45.9% | [5] -25.4% | [6] 4.35%

CC(C)NC(=O)OCCN=C1c2ccccc2C(Br)C(Br)c2ccccc21 (configuration not stated)
inactive: [1] 3.25% | [2] -5.1% | [3] 2.05% | [4] 1.1% | [5] 4.9% | [6] 8.6%

COc1cccc2c1C(=N)c1c(O)c3c(c(O)c1C2=O)C[C@@](O)(C(=O)CO)C[C@@H]3OC1CC(N)C(O)C(C)O1 (some centres not stated)
inactive: [1] 55.4% | [2] 23.2% | [3] -8.7% | [4] 22.4% | [5] -16.9% | [6] -13.9%

Cc1cn(C2CC(O)C(O)C(C)O2)c(=O)[nH]c1=O (configuration not stated)
inactive: [1] 22.2% | [2] 6.15% | [3] 24.6% | [4] 5.8% | [5] 12.2% | [6] 25.4%

CC(O)CNC(C)(C)CN (configuration not stated)
inactive: [1] -7.45% | [2] -15.5% | [3] -10.4% | [4] 4.4% | [5] -18.8% | [6] -4%

Nc1ncnc2c1[nH]c(=O)n2-c1ccccc1
inactive: [1] -46.6% | [2] -30.5% | [3] -16.6% | [4] -1.3% | [5] -17.1% | [6] -6.9%

O=C1c2ccccc2C(O)(C#Cc2ccccc2)c2c1c(-c1ccccc1)c1ccccc1c2-c1ccccc1 (configuration not stated)
inactive: [1] 14.7% | [2] 6.15% | [3] 15.7% | [4] 9.75% | [5] -8.3% | [6] 10.4%

CSc1ncnc2c1ncn2CC(=O)C1CCC2C3CCC4=CC(=O)CCC4(C)C3CCC12C (configuration not stated)
inactive: [1] 7% | [2] -48.2% | [3] -1.9% | [4] -29.6% | [5] -28.9% | [6] 16.4%

CCCCCC(=O)c1ccccc1
inactive: [1] -27.9% | [2] -16.5% | [3] -19.3% | [4] -23.9% | [5] -8.8% | [6] -6.1%

CCc1ccc(COC(=O)NC)nc1
inactive: [1] 38% | [2] -0.75% | [3] 4% | [4] -18% | [5] -0.2% | [6] 19.6%

CCN(CCNc1cc(OC)cc2cccnc12)c1ccccc1
inactive: [1] 59.9% | [2] 20.7% | [3] 48.4% | [4] 23.2% | [5] 47% | [6] 68.2%

NC(=S)N/N=C/c1ccc(Cl)cc1Cl
inactive: [1] 65.7% | [2] 42.5% | [3] 35.9% | [4] 28.3% | [5] 45.2% | [6] 38.7%

O=C(c1cccc([N+](=O)[O-])c1)N1CCCCC1
inactive: [1] 1.4% | [2] -11.8% | [3] 16.2% | [4] -17.1% | [5] 4.1% | [6] -5.05%

CCCC(O)C(C)(C)[N+](=O)[O-] (configuration not stated)
inactive: [1] 60.9% | [2] 5.45% | [3] 12.9% | [4] -2.85% | [5] 8% | [6] 9.95%

CCOC(=O)c1ccc(-n2nc3nc(N)[nH]c(=O)c3n2)cc1
inactive: [1] -17.8% | [2] -21.2% | [3] -4.35% | [4] -4.15% | [5] -52.9% | [6] -34.4%

Cc1cccc(C(=O)NN)c1
inactive: [1] -4.15% | [2] 10.2% | [3] -20.2% | [4] -5.4% | [5] -0.2% | [6] -5.95%

COc1cc(/C=C2/C(=O)N=C(NC(C)=O)N2C)ccc1OC(C)=O
inactive: [1] -35.9% | [2] -2.55% | [3] -14.7% | [4] 6.35% | [5] 5.55% | [6] -37.1%

CC(C)(C)C(=O)NO
inactive: [1] -12.6% | [2] -12.1% | [3] -13.6% | [4] 6.8% | [5] 4.5% | [6] -0.3%

CC1(C)CC(=O)C=C(NCCCCCCCCNC2=CC(=O)CC(C)(C)C2)C1
inactive: [1] -0.25% | [2] 19.8% | [3] 5.7% | [4] 6.45% | [5] 5% | [6] 9.8%

[NH-]C(CC(N)=O)C(=O)O.[NH-]C(CC(N)=O)C(=O)O.[Zn+2] (configuration not stated)
inactive: [1] -3.15% | [2] -2.05% | [3] -3.9% | [4] -18.1% | [5] -2.75% | [6] 5.25%

Nc1nc2scnc2c(=O)[nH]1
inactive: [1] 7.1% | [2] -4.35% | [3] -3.25% | [4] -7.95% | [5] -8.5% | [6] 8.35%

c1ccc(SC2CCSc3ccccc3C2Sc2ccccc2)cc1 (configuration not stated)
inactive: [1] 3.2% | [2] -14.7% | [3] 3.2% | [4] 3.65% | [5] 0.5% | [6] 11.2%

CC(=O)c1c(C)n(-c2ccccc2)c2c1nnc1ccccc12
inactive: [1] 3.3% | [2] 3.65% | [3] 22.2% | [4] -8.65% | [5] -5.65% | [6] 4.15%

CCCC(C)C(=O)OCCOC (configuration not stated)
inactive: [1] 2.85% | [2] -5.3% | [3] -2.95% | [4] -19.1% | [5] 4.45% | [6] 0%

NCCNCc1ccncc1
inactive: [1] -38% | [2] -41.5% | [3] -58.5% | [4] -11.3% | [5] -47.2% | [6] -27.2%

CC1(C)CCC(C)(C)C1C(=O)NC(O)C(=O)O (configuration not stated)
inactive: [1] -21.4% | [2] 8.8% | [3] -33% | [4] -2.2% | [5] 3.25% | [6] -9.8%

CCCCCCn1ncc(=O)[nH]c1=O
inactive: [1] 4.2% | [2] -6.7% | [3] 2.75% | [4] -40.8% | [5] 6.6% | [6] 8.9%

CC(C)(C)OC(=O)N(CCCN)CCCCN
inactive: [1] -7.65% | [2] -9.75% | [3] -40.5% | [4] -21.4% | [5] -32% | [6] -53.9%

CC(=O)CC(=O)NCC#N
inactive: [1] 27.9% | [2] 15.8% | [3] 23.9% | [4] 25.6% | [5] 11.8% | [6] 24.6%

CC1(C)OC2COC3OC(C)(C)OC3(CO)C2O1 (configuration not stated)
inactive: [1] -1.7% | [2] -17.8% | [3] -6.1% | [4] -4.9% | [5] 20.5% | [6] 5.15%

CC(C)CCOC(=O)COc1ccc(Cl)cc1Cl
inactive: [1] 6.95% | [2] -13.7% | [3] 3.55% | [4] 19.2% | [5] 18.8% | [6] -17%
